Sampled rows, rich in hits. Any-hit rate of the full collection: about 2%.
SUMO Mot1 rescue = SUMOylation pathway inhibition by Mot1-301 growth rescue. S. cerevisiae Mot1-301 growth rescue, ATP luminescence, 38.5C; percent above DMSO median, 100 means doubled. growth rescue, % at 18.8 µM. 1% of 320,000 active. AID 2716;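 active = every valid replicate shows activation above 250% relative to neutral control wells; inactive = the rest, any valid replicate at or below 250%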
bovine MsrA act = activates bovine MsrA enzyme. purified bovine MsrA, absorbance read-out. activation, % at 10.6 µM. 0.3% of 360,000 active. AID 602163; in the data active = activation above about 7.5%
MsrA inh = inhibits bovine methionine sulfoxide reductase A; purified bovine MsrA, absorbance read-out; AID 651718; 0.75% of 360,000 active; inhibition, % at 15.5 µM; in the data active = inhibition above about 4.5%
PKA-R2B act = activates the human PKA-R2B holoenzyme complex; AID 504700; activation, % at 11.4 µM; 0.079% of 340,000 active; PKA-R2B holoenzyme dissociation, Cy5-IP20 fluorescence polarization; R2B truncated from residue 108, S112A mutant; 0% DMSO only, 100% 113 µM cGMP;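 active = activation above a cutoff set at the mean over all compounds plus 3 SD, cut at about 18% in these data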;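 also: higher means more holoenzyme dissociation and a rise in polarization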
Target sequence (P31323 whole entry, looked up, other chains not shown, the tested form may be a part): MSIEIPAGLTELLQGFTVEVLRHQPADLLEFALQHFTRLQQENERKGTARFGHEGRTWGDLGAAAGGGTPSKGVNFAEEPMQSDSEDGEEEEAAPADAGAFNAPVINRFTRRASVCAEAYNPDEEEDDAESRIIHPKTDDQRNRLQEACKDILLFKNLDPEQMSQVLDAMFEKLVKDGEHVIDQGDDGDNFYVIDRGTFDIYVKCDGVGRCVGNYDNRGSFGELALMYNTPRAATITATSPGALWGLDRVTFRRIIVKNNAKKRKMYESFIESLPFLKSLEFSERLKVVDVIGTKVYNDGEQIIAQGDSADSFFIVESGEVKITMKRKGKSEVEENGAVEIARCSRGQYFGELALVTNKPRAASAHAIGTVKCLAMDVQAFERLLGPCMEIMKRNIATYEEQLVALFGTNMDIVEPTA
PKA-R1A activ = PKA-R1A complex activation; P00514+P68181; PKA-R1A dissociation, Cy5-IP20 fluorescence polarization; scaled: DMSO 0%, 113 µM cGMP 100%; activation, % at 11.4 µM; 0.083% of 340,000 active; AID 504707;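 active = percent activation above the mean of all tested compounds plus 3 SD, cut at about 19% in these data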;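 also: higher means more PKAc released from R1A so a rise in polarization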
Large screens that a line does not name were inactive.

CC(=O)c1ccc(Nc2nc(C(C)N)cs2)cc1 (stereo unspecified)	MsrA inh 4.6 (no result: SUMO Mot1 rescue, PKA-R2B act, PKA-R1A activ)
O=C(N/C(=C\c1ccc([N+](=O)[O-])cc1)C(=O)N1CCOCC1)c1ccccc1	MsrA inh 4.6
O=C(c1ccccc1NS(=O)(=O)c1ccccc1[N+](=O)[O-])N1CCOCC1	none
O=C(O)c1cccc(Nc2cc(Cl)c3nonc3c2[N+](=O)[O-])c1	MsrA inh 4.6
CCOC(=O)C1(CCCc2ccccc2)CCN(C(=O)CCc2cnn(C)c2)CC1	none
COc1ccc2c(c1)[C@@]1(OCCC=C[C@H]1C)C(=O)N2Cc1ccc(F)cc1	none (no result: SUMO Mot1 rescue, bovine MsrA act, PKA-R2B act, PKA-R1A activ)
Cc1ccc(-c2nn(CC(=O)NCC3CCCO3)c(=O)c3ccccc23)cc1 (stereo unspecified)	none (no result: MsrA inh)
COc1ccc(N=c2oc3cc(O)ccc3cc2C(=O)NCC2CCCO2)cc1 (stereo unspecified)	none
COC(=O)CCN1CCC(c2cc(-c3cccc(C(F)(F)F)c3)n[nH]2)CC1	SUMO Mot1 rescue 320
COc1cccc(C(=O)Oc2ccc(/C=N/Nc3ccc(C(=O)O)cc3)cc2OC)c1	MsrA inh 4.6
O=C(Nc1nccs1)c1nc(-c2ccccc2)n(-c2ccccc2)n1	SUMO Mot1 rescue 314.0
Cc1sc(NC(=O)CSc2nc(N)cc(N)n2)c(C#N)c1C	SUMO Mot1 rescue 319
CCN(C(=O)COC(=O)c1ccccc1NC(=O)c1ccco1)C1CCS(=O)(=O)C1 (stereo unspecified)	SUMO Mot1 rescue 418
NS(=O)(=O)c1ccc(CCNc2nc3c(-c4cccc(F)c4)nnn3c3ccccc23)cc1	SUMO Mot1 rescue 546.2
COCCNC(=O)C(c1ccncc1)N(C(=O)c1sc(C)nc1C)c1cccc(C)c1 (stereo unspecified)	SUMO Mot1 rescue active
COc1cc(/C=C/C(=O)Nc2ccc3nc4n(c(=O)c3c2)CCCC4)cc(OC)c1OC	MsrA inh 4.6
COc1cc(C(=O)NC2CCCCN(C)C2=O)cc(OC)c1OC (stereo unspecified)	none (no result: SUMO Mot1 rescue, bovine MsrA act, PKA-R2B act, PKA-R1A activ)
O=C(NC1CCCCC1)C(c1ccccc1F)N(Cc1ccco1)C(=O)c1ccccn1 (stereo unspecified)	SUMO Mot1 rescue 309.6
Cc1cccc(N2CCN(C(=O)CCN3C(=S)NC(C)(C)CC3C)CC2)c1C (stereo unspecified)	SUMO Mot1 rescue 614.2
Cc1ccc(Sc2ncnc3onc(C)c23)cc1	none
CCCCNS(=O)(=O)c1cccc(S(=O)(=O)N2CCCC2)c1	SUMO Mot1 rescue 302.5
COc1ccccc1NC(=S)N/N=C/c1ccc(O)cc1	none
NC(=O)c1ncn([C@@H]2O[C@H](C(=O)Nc3ccc(C(=O)N4CCCCC4)cc3)[C@@H](O)[C@H]2O)n1	none (no result: SUMO Mot1 rescue, bovine MsrA act, PKA-R2B act, PKA-R1A activ)
COc1ccccc1-c1cccc2[nH]c3c(c12)CCN1C(=O)[C@H]2[C@H](C)ON(C)[C@H]2C[C@@H]31	none (no result: SUMO Mot1 rescue, bovine MsrA act, PKA-R2B act, PKA-R1A activ)
C/C(N)=C(/C#N)C(=O)CSc1nnc(Nc2c(C)cccc2C)s1	SUMO Mot1 rescue 337.3
COc1cc2c(cc1OC)C(C)N(C(C)=O)CC2 (stereo unspecified)	none
O=C1c2ccccc2C(=O)c2cc(N3CCCCC3)ccc21	none (no result: SUMO Mot1 rescue)
O=[N+]([O-])c1cc(S(=O)(=O)N2CCCCCC2)ccc1F	SUMO Mot1 rescue 577.2
COc1ccccc1OCC(=O)N/N=C1/SCC(=O)N1Cc1ccccc1	SUMO Mot1 rescue 354.4
Nc1cccc([N+](=O)[O-])c1	none
O=C(CC(SCc1ccco1)c1ccc(O)cc1)c1cccs1 (stereo unspecified)	SUMO Mot1 rescue 600.5
Clc1ccc(OCCOCCN2CCCCC2)c(Br)c1	PKA-R1A activ 19
CCOc1ccc(N=c2oc3cc(O)ccc3cc2C(=O)NCC2CCCO2)cc1 (stereo unspecified)	SUMO Mot1 rescue 356.7
O=C(O)c1ccccc1Nc1cc(Cl)c2nonc2c1[N+](=O)[O-]	none
CCOC(=O)N1CCN(c2ccccc2OC)CC1	none
Cc1ncoc1C(=O)N1CCc2c([nH]c3ccccc23)C1c1ccccc1F (stereo unspecified)	none
CC1Oc2ccccc2C=C1/C=N/Nc1ccc(C(=O)O)cc1 (stereo unspecified)	SUMO Mot1 rescue 402
CCC/C=C/c1ccc(CN2C(C)C(=O)N(Cc3cn(CCC4OCCCO4)nn3)CCS2(=O)=O)cc1 (stereo unspecified)	none (no result: SUMO Mot1 rescue)
CCNC(=O)N1CCN(c2ccc(N3CCN(Cc4ccccc4)[C@H](C)C3)c(C)c2)[C@H](C)C1	none (no result: SUMO Mot1 rescue, bovine MsrA act, PKA-R2B act, PKA-R1A activ)
CCN(CC(=O)Nc1ccccc1C(F)(F)F)C(=O)CSCc1ccc(C)cc1	none
CN1CCN(C/C(=C2/N=C(c3ccccc3)OC2=O)N(C)C)CC1	MsrA inh 4.6
O=C(O)C(=Cc1ccc([N+](=O)[O-])cc1)c1cccc(Cl)c1	none (no result: SUMO Mot1 rescue)
O=C(CSC1CC(=O)N(CCc2ccccc2)C1=O)Nc1ccc(Br)cc1 (stereo unspecified)	none
Clc1ccc(-c2noc(CCCc3ccccc3)n2)cc1	none
CCOC(=O)C1(CCCc2ccccc2)CCN(C(=O)CCOC)CC1	SUMO Mot1 rescue 600.1
Cc1cc(N/N=C/c2ccc(O)cc2O)nc(N2CCOCC2)n1	none
C=CCc1cccc(CNc2c(C)n(C)n(-c3ccccc3)c2=O)c1O	none
Cc1ccc(C(C[N+](=O)[O-])c2c(-c3ccccc3O)[nH][nH]c2=O)cc1 (stereo unspecified)	SUMO Mot1 rescue 272
Cc1ccc(C(=O)N/C(=C\c2cccs2)c2nc3ccccc3[nH]2)cc1	MsrA inh 4.6
O=C(c1cccc(Br)c1)N1CCN(S(=O)(=O)N2CCOCC2)CC1	SUMO Mot1 rescue 333.0
CC(NC(=O)c1cc(-c2ccncc2)nc2ccc(Cl)cc12)C1CCCO1 (stereo unspecified)	SUMO Mot1 rescue 340.8
CCn1c(SCC(=O)N(C)c2c(N)n(Cc3ccccc3)c(=O)[nH]c2=O)nnc1-c1cccs1	none (no result: SUMO Mot1 rescue)
COc1ccc(C#Cc2c(-c3ccccc3OC)oc3ccccc23)cc1	none (no result: SUMO Mot1 rescue, bovine MsrA act, PKA-R2B act, PKA-R1A activ)
CC(=O)Nc1ccc(C(=O)Nc2ccc(S(=O)(=O)N3CCOCC3)cc2)cc1	none
Cc1cc(C(=O)O)cc(Br)c1N	SUMO Mot1 rescue 326.4
Cc1ccccc1C(=O)Nc1ccc(C(=O)N/N=C/c2ccc(O)c(Br)c2)cc1	MsrA inh 4.6
